Measured values published in PubChem BioAssay AID504334 (NMMLSC, 2011).

assay: AGP1-GFP expression modulators, hit retest, confirmation, cell-based, flow cytometry, S. cerevisiae, cherry pick set 3 (AID 504334);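 note: median GFP fluorescence per well by flow cytometry over the all cells gate; ratio of sample to mean DMSO control signal so DMSO = 100% not 0%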; settings: S. cerevisiae AGP1-GFP strain, 3 h, at 10 µM, active compounds read high;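 active = response relative to DMSO over 150%; inconclusive = yeast strain with under 70 recorded events; inactive = the rest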

Percent response vs DMSO, inactive:
Cc1ccc2c(Cl)cc(Cl)c(OCC(=O)O)c2n1 109%, CC(=O)NCCOc1cccc2cccnc12 101%, O=C(N/N=C/c1ccccc1O)c1cccc2ccccc12 99.8%, O=C(O)c1ccccc1-c1ccccc1C(=O)Nc1ccc(-c2nc3cc(Cl)ccc3o2)cc1 103%, C/C(=C\C(=O)c1ccccc1)Nc1ccc(O)cc1 98.4%, O=C(Nc1nc(-c2ccccn2)cs1)c1ccccc1-n1cnnn1 100%, Cc1ccc(NN2C(=O)C=C(c3ccccc3)C2=O)cc1 92.8%, C/C(=C\C(=O)c1ccc(C)cc1)Nc1cccc(O)c1 101%, COc1ccccc1Nc1nc(NCCC(C)C)nc(N)c1[N+](=O)[O-] 104%, Cc1ccc(Nc2cc(=O)[nH]c(=O)[nH]2)cc1Cl 102%, Nc1cc(C(=O)O)c(N)c2c1C(=O)c1ccccc1C2=O 102%, C=CCNc1ncnc2ccc(Br)cc12 101%, COc1cccc2c(=O)c(C(=O)O)c[nH]c12 94.1%, Nc1nc(NCCOCCO)nc(Nc2cccc(F)c2)c1[N+](=O)[O-] 98.1%, COc1ccc(NC(=O)ON=C2c3ccccc3-c3ccccc32)cc1 98.1%, Oc1c(Br)cc(Br)c2cccnc12 109%, O=C(O)c1ccc(C=NNC(=O)c2cccc3ccccc23)cc1 107%, CC(=O)NC(C)c1cc(Cl)c2cccnc2c1O (stereo not drawn) 102%
